Only some compounds are listed: those with a hit (about 13% of all), similar ones and a draw of the others.
USP2a inhib = qHTS Assay for Inhibitors of Ubiquitin-specific Protease USP2a; Ubiquitin carboxyl-terminal hydrolase 2 (Homo sapiens), O75604; USP2a enzymatic assay, qHTS inhibition; Potency, µM (doses to about 38.3 µM), usual class: inhibitors; 0.1% of 60,000 active; note: nearly all actives have a fitted effect of over 60% in size
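USP2 core (20nM final) preincubated 30 min RT with compound, then Ub-PLA2 20nM and NBD C6-HPC 20uM final added; buffer 20mM Tris-HCl pH 8.0, 2mM CaCl2. Fluorescence Ex 460/Em 535 read at 0 and 2.5 h; normalized to NEM.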
A350 autofl = qHTS Assay for Spectroscopic Profiling in A350 Spectral Region; Compound autofluorescence, 340/450 nm, Alexa 350 dye-equivalents; stronger effect = higher value; max dye-equivalent concentration, M; 11% of 59,000 active; AID 590, 2007; in the data active = max dye-equivalent concentration above about 10 nM; inconclusive = mostly about 1.1 nM to 9.6 nM
HSD17B inhib = qHTS Assay for Inhibitors of HSD17B4, hydroxysteroid (17-beta) dehydrogenase 4. recombinant HSD17B10, NADH fluorescence kinetic. AID 893, 2007. Potency, µM (series often up to 57.1 µM), usual class: inhibitors. 7.6% of 75,000 active. 3-hydroxyacyl-CoA dehydrogenase type-2 (Homo sapiens), Q99714;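 note: the protocol describes HADH2 (HSD17B10) and not the HSD17B4 of the title; nearly all actives have a fitted effect of over 70% in size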
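20 nM HADH2, pH 9.0 Tris/Tween; cpd preinc 15 min RT; start w/ 1 mM NAD+ + 90 uM b-hydroxybutyryl-CoA; kinetic fluor ex360/em450 q30s x 4 min; delta last-first.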
HADH2 inhib = qHTS Assay for Inhibitors of HADH2 (Hydroxyacyl-Coenzyme A Dehydrogenase, Type II). 3-hydroxyacyl-CoA dehydrogenase type-2 (Homo sapiens), Q99714. recombinant HADH2, NADH fluorescence, beta-hydroxybutyryl-CoA. Potency, µM (highest dose often 57.1 µM), usual class: inhibitors. 3.4% of 73,000 active; note: nearly all actives have a fitted effect of over 60% in size
Target sequence (Q99714 whole entry, looked up, one chain of several): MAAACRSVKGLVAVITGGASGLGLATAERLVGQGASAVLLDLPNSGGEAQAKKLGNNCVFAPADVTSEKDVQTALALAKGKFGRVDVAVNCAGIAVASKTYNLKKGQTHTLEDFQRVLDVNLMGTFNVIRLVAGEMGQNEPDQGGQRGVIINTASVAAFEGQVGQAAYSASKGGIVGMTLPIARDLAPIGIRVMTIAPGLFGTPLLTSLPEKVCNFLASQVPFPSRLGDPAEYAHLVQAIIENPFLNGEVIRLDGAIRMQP
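His-tagged recombinant enzyme from E. coli, 20 nM, preincubated 15 min RT with compound; reaction started with 1 mM NAD+ and 90 uM beta-hydroxybutyryl-CoA in 100 mM Tris-HCl pH 9.0. NADH fluorescence (ex 360/em 450) read over 4 min; last-minus-first difference.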
4-MU autofl = qHTS Assay for Spectroscopic Profiling in 4-MU Spectral Region; max dye-equivalent concentration, M; compound autofluorescence, 340/450 nm, 4-MU equivalents; stronger effect = higher value; AID 589, 2007; 11% of 59,000 active; in the data active = max dye-equivalent concentration above about 10 nM; inconclusive = mostly about 1.1 nM to 9.6 nM
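Compounds in 100 mM Tris, pH 8.0, sat 15 min at room temperature before fluorescence was read at 340 nm excitation/450 nm emission; a per-plate six-point 4-MU standard curve converted signals to dye-equivalent concentration at each compound concentration.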
AID923 = qHTS Assay for Allosteric/Competitive Inhibitors of Caspase-1: Spectroscopic Profiling in AFC Spectral Region; compound fluorescence, AFC spectral region (405/520 nm); Potency, µM (highest dose often 57.5 µM), usual class: activators; 1.1% of 75,000 active
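Baseline compound fluorescence (AFC region, 405 nm ex/520 nm em) taken from the intercept of kinetic reads with 50 nM caspase-1 and 5 uM Ac-WEHD-AFC; normalized to an on-plate AFC standard curve; compounds titrated up to 57 uM.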
Numbers stand for hits; - = inactive; ? = inconclusive; . = no result shown; [ ] = another dose, or the depositor's remark. Unless noted, calls come from the whole dose curve; as a rule, active = well fitted curve in the direction sought with a large enough effect; inconclusive = small, poorly fitted or top-dose-only effect, or another doubt; inactive = no such curve, though single readings can be large; an effect the other way counts as inactive or inconclusive.

SMILES	USP2a inhib	A350 autofl	HSD17B inhib	HADH2 inhib	4-MU autofl	AID923
CC(Oc1ccc(Cl)cc1Cl)C(=O)Nc1ccc2oc(-c3ccncc3)nc2c1 (configuration not stated)	-	4.66e-08M	12.6µM	?	5.7e-08M	-
CCc1nc(NCC2CCCO2)c(C#N)c2c1COC(C)(C)C2 (configuration not stated)	.	1.7e-07M	.	.	1.5e-07M	.
CC1CCCC(NC(=O)CC2Nc3ccccc3NC2=O)C1C (configuration not stated)	-	2.13e-08M	?	-	1.9e-08M	-
C=CCc1ccccc1OC[C@H](O)CNC(C)C	-	-	-	-	-	-
CCn1c(=O)n(CC(=O)NC2CCCC(C)C2C)c(=O)c2ccccc21 (configuration not stated)	-	-	?	-	-	-
C(=N\n1cnnc1)/c1cccc2ccccc12	-	1.9e-08M	?	?	1.5e-08M	-
Cc1ccc(C(=O)c2cc(C)sc2NC(=O)CN2CCN(C(=O)c3ccco3)CC2)cc1	-	-	?	-	-	-
CCc1ccc(C2CC(c3ccccc3)n3ncnc3N2)cc1 (configuration not stated)	.	.	-	-	.	-
COc1cc(Cn2c(C(=O)O)cc3sccc32)cc(OC)c1OC	-	-	-	-	-	-
CC(Oc1ccc(Cl)cc1Cl)C(=O)Nc1ncccn1 (configuration not stated)	.	.	-	-	.	-
Cc1ccc(C(=O)CSc2nnc(COc3cc(C)cc(C)c3)o2)cc1	-	-	-	-	-	-
Nc1c2c(nc3ccccc13)N(C1CCCCC1)CC2	.	2.14e-07M	.	.	1.89e-07M	.
Nc1c2c(nc3ccccc13)CCC2	-	-	31.6µM	-	-	-
COC(=O)[C@@H]1CC[C@H](C)[C@@H](c2ccc(C)cc2)N1C(=O)c1ccc(/C=N\OC[C@@H](O)[C@H]2O[C@H]3OC(C)(C)O[C@H]3[C@@H]2O)cc1	.	.	-[11.4 µM]	-[11.4 µM]	.	-[11.5 µM]
CC1(C)CC[C@]2(C(=O)O)CC[C@]3(C)C(=CCC4[C@@]5(C)CC[C@H](O)C(C)(C)C5[C@H](O)C[C@]43C)C2C1 (some centres not stated)	.	.	-	.	.	-
O=C(CC1Nc2ccccc2NC1=O)NC1CCCCC1 (configuration not stated)	-	1.97e-07M	31.6µM	-	1.54e-07M	-
Cc1ccc(-c2nc3cc(NC(=O)C(C)C)ccc3o2)cc1C	-	?	31.6µM	-	?	-
CN1CCN(C(=O)c2sc(=S)n(-c3ccccc3)c2N)CC1	-	-	?	0.2µM	-	-
COc1ccc2c(c1)Sc1ccccc1N2CCN(C)C	-	-	-	-	-	-
c1ccc(CN2COc3c(ccc4c5c(ccc34)CN(Cc3ccccc3)CO5)C2)cc1	.	-	-[11.4 µM]	-[11.4 µM]	-	-[11.5 µM]
CC1CN(C2CCN(S(=O)(=O)Cc3ccccc3)CC2)CC(C)O1 (configuration not stated)	.	-	.	.	-	.
O=c1[nH]c2ccc(S(=O)(=O)N3CCN(Cc4ccccc4)CC3)cc2[nH]c1=O	-	-	32µM	-	-	-
CC(C)C(=O)Nc1ccc(C(=O)NCc2cccnc2)cc1	-	-	-	-	-	-
O=S(=O)(c1ccc(S(=O)(=O)N2CCN(C3CCCCC3)CC2)cc1)N1CCCCCC1	-	-	-	-	-	-
